From the supplement of paper PMC7411054 come the findings set out here.

Counter-ions that a name gives are not always drawn. Unmarked numbers belong to inactive results.

This assay deals with HepG2-TP53BP1-CLTA. In words: phenotypically active (imaging signature differs from DMSO and reproducible) at any of 0.3-9 uM (binary (1 = active, 0 = inactive)); higher = active. As to conditions: treatment time: 24 h. In outline: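 Fifteen gene-edited A549, HepG2 and WPMY1 reporter lines (BFP segmentation plus GFP and RFP/FusionRed markers) were treated at 0.3, 1, 3 or 9 µM for 24 h, four wells each, then imaged live. Live-cell features per well were normalised to DMSO control wells. Deviation required ≥3 of 4 wells beyond the 95th percentile of DMSO Euclidean distances, and reproducibility required median replicate Pearson correlation above the 95th percentile of non-replicates. Phenotypic activity needed both criteria.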
Turning to `CN1C(=O)CC(C)(c2ccccc2)C1=O` (centres undefined) [methsuximide], the phenotypically active was 0.
Next, `O=C(NCCO)c1cc(C(=O)NCCO)cc(C(=O)NCCO)c1`: 0; `CO[C@H]1C=CO[C@@]2(C)Oc3c(C)c(O)c4c(O)c(c5c(nc6cc(C)ccn65)c4c3C2=O)NC(=O)C(C)=CC=C[C@H](C)[C@H](O)[C@@H](C)[C@@H](O)[C@@H](C)[C@H](OC(C)=O)[C@@H]1C` [Rifaximin]: 0.
`N#Cc1ccc(C(c2ccc(C#N)cc2)n2cncn2)cc1` [Letrozole]: the phenotypically active is 0.
As to `NC(=O)c1cccc(-c2cccc(OC(=O)NC3CCCCC3)c2)c1`, the phenotypically active is 0.
In the case of `O=C(Nc1cccnc1)c1cc(-c2ccnc(F)c2)ccc1OCc1ccccc1`, the phenotypically active is 0.
In the case of `O=C(O)CCCC[C@@H]1SC[C@@H]2NC(=O)N[C@@H]21` [Biotin], the phenotypically active was 0.
For the compound `NS(=O)(=O)c1cc2c(cc1Cl)NC(C(Cl)Cl)NS2(=O)=O` (centres undefined) [trichlormethiazide], the phenotypically active was 0.
For the compound `CCn1c(=O)c2cc(C(N)=O)c(N)nc2n(C2CC2)c1=O`, the phenotypically active was 0.
Regarding `CCCSc1nc2c(c(=O)n1-c1ccccc1)SCC2`, the phenotypically active is 0.
As to `COc1cc(C#N)ccc1S(=O)(=O)Nc1ccc2c(c1)cc(C)c(=O)n2C`, the phenotypically active is 0.
Next, `CC(C)(C)NC[C@H](O)COc1nsnc1N1CCOCC1` [timolol]: 0.
Turning to `CC[N+](CC)(CC)CCC(O)(c1ccccc1)C1CCCCC1` (centres undefined) [tridihexethyl], the phenotypically active was 0.
Regarding `COC(=O)C1=CO[C@@H](O[C@@H]2O[C@H](CO)[C@@H](O)[C@H](O)[C@H]2O)[C@H]2[C@@H]1C(=O)C[C@@H]2C` [Verbenaline], the phenotypically active is 0.
On to `Nc1ncnc2c1ncn2[C@H]1O[C@@H](C(=O)N2CCN(CC(=O)Nc3cccc4c3CNC4=O)CC2)[C@H](O)[C@@H]1O`, for which the phenotypically active is 0.
With `COc1ccc2cc(CCC(C)=O)ccc2c1` [nabumetone], the phenotypically active is 0.
To `CC(C)c1ccc2oc3nc(N)c(C(=O)O)cc3c(=O)c2c1` [Amlexanox] belongs 0.
Next, `O=C(/C=C/N1C[C@H]2C[C@@H]1CN2c1ccccn1)c1ccccc1O`: 0.
For the compound `C#CCN(C)Cc1ccccc1` [pargyline], the phenotypically active is 0.
For `Cc1nc2c(O)cccc2c(=O)[nH]1`, the phenotypically active is 0.
As for `CC(C)Cn1c(=O)n(C)c(=O)c2[nH]cnc21`, the phenotypically active was 0.
Next, `COc1ccccc1OCC(O)CN1CCN(CC(=O)Nc2c(C)cccc2C)CC1` (centres undefined) [ranolazine]: 0.
Turning to `COC(=O)c1c(C)cc(OC(=O)c2c(C)cc(O)c(C=O)c2O)c(C)c1O` [Atranorin], the phenotypically active was 0.
As to `CC(C)NCCCC1(C(N)=O)c2ccccc2-c2ccccc21` [indecainide], the phenotypically active is 0.
With `O=C1c2ccccc2C(Cc2ccncc2)(Cc2ccncc2)c2ccccc21`, the phenotypically active is 0.
Next, `CC1=NN(c2ccc(C(=O)O)cc2)C(=O)/C1=C\c1ccc(-c2cc(C)c(C)cc2[N+](=O)[O-])o1`: 0; `CCCC(=O)Nc1ncnc2c1ncn2[C@@H]1O[C@@H]2COP(=O)(O)O[C@H]2[C@H]1OC(=O)CCC` [Dibutyryl-cAMP, sodium salt]: 0; `CCO[C@@H](Cc1ccc(OCCc2ccc(OS(C)(=O)=O)cc2)cc1)C(=O)O` [Tesaglitazar]: 0.
`O=c1[nH]cnc2ccccc12`: the phenotypically active was 0.
For `S=P(N1CC1)(N1CC1)N1CC1` [thiotepa], the phenotypically active was 0.
To `C[C@](N)(Cc1ccc(O)c(O)c1)C(=O)O` [methyldopa] belongs 0; to `CC1CCC(C(C)C)C(O)C1` [L-menthol], 0.
Regarding `CCCCC1=NC2(CCCC2)C(=O)N1Cc1ccc(-c2ccccc2-c2nnn[nH]2)cc1` [irbesartan], the phenotypically active is 0.
`CC(=O)Oc1ccccc1C(=O)O` [aspirin]: the phenotypically active was 0.
To `CC(C(=O)O)c1ccc(C(=O)c2cccs2)cc1` (centres undefined) [suprofen] belongs 0; to `FC(F)OC(F)C(F)(F)F` (centres undefined) [desflurane], 0; to `CC(C)NCC(O)c1ccc(NS(C)(=O)=O)cc1` (centres undefined) [sotalol], 0.
Turning to `COc1ccc(C(C)=O)c(O)c1` [2'-Hydroxy-4'-Methoxyacetophenone], the phenotypically active is 0.
Next, `CC(=O)[C@H]1CC[C@H]2[C@@H]3CCC4=CC(=O)CC[C@]4(C)[C@H]3CC[C@]12C` [progesterone]: 0.
